Laboratory results: PubChem BioAssay AID2729 (National Center for Advancing Translational Sciences (NCATS), 2010)
This is one part of the list. Inconclusive results are not listed. Active and inactive are the calls of the source. The call rests on the fitted dose curve; in most records, active means well fitted inhibition curve with a large enough effect; inconclusive means small, poorly fitted or top-dose-only effect, or effect the other way; inactive means flat fitted curve, though single readings scatter.

Assay: High Content Assay for Compounds that inhibit the Assembly of the Perinucleolar Compartment: WI-38 Cytotoxicity
Settings: WI-38 normal lung fibroblasts, ATPLite luminescence ATP viability, 24 h; series mostly up to 46.1 µM
Description: High Content Assay for Compounds that inhibit the Assembly of the Perinucleolar Compartment
NIH Chemical Genomics Center [NCGC]
NIH Molecular Libraries Probe Centers Network [MLPCN]
Assay Submitter (PI): Sui Huang, Northwestern University, Feinberg School of Medicine, Cell and Molecular Biology, Chicago, Illinois.
The perinucleolar compartment (PNC) is a non-membrane-bound nuclear subdomain that is associated with but structurally distinct from the nucleolus. The PNC is a heritable trait, in which the number of PNCs per cell in daughter cells often mimics that of their mother cells. The PNC is heterogeneous in shape, is stable through interphase, disassembles during mitosis, and reassembles in early G1. The PNC is concentrated with newly synthesized RNA polymerase III (pol III) RNAs (MRP RNA, RNAse P H1 RNA, hY RNAs[hY1, 2, 5], Alu RNA, and SRP [7SL] RNA) and RNA binding proteins (nucleolin, PTB, CUG-BP, KSRP, Raver1, Raver2, and Rod).
Extensive in vitro studies have shown that the PNC is unique to tumor cells and preferentially forms in tumor cells derived from solid tissues. Examination of cancer cell lines from various origins and malignant capacities has shown that PNC prevalence correlates with the malignancy of tumors and has the potential to be developed as a pan-cancer prognostic marker.
Although the PNC is associated with a DNA locus and a handful of components have been identified, much remains to be investigated regarding the structure and function of the PNC and its mechanistic link to cancer. We have previously shown that PNC prevalence reduction is a valid strategy to identify compounds that can be used to study the structure and function of the PNC. It is necessary, however, to create a screening platform that is able to test a large number of compounds in an automated fashion. Here we report the development and robustness of an automated whole-cell phenotypic image-based screening assay that is capable of identifying such compounds.
We conducted a followup assay to measure the effect of the lead candidates on cell health in a non-metastatic line, WI-38, by measuring ATP levels (ATPLite).
1. Cells at a density of 75-90% confluency in T175 flasks were harvested using 7 ml TrypLE Express cell dissociation reagent. After dissociation (5 minutes room temperature incubation) 10 ml of complete media was added to the TrypLE/cell suspension. The liquid was transferred to a 50 ml Conical tube and cells were pelleted at 1000 RPM for 5 min. Supernatant was removed and cells were resuspended to a final density of 150-200 cells/ul in complete media.
2. Cells were plated in 5 ul volume (2000 cells/well) into 1536 well White solid bottom plates and allowed to recover and adhere at 37 C in a humidified 5% CO2 incubator for 4 hours.
3. After 4 hour incubation, compound libraries (23 nl of 12.5 uM in columns 5-48) were transferred to the plates in duplicate using a 1536 well pintool. Camptothecin positive control (59 uM final) was added to column 2 and 1:3 dilutions of camptothecin was added to column 3. DMSO negative controls were present in columns 1 and 4.
4. After a 24 hour incubation in the 37 C incubator, all wells were treated with 3 ul of ATPLite reagent using a multidrop combi dispenser (ThermoFisher). Bubbles that formed during dispensing were removed by spinning the plates for 1 minutre at 1500 RPM on a table top centrifuge.
5. Luminescencent signal was detected on a Viewlux CCD based imager (PerkinElmer) with a clear filter and a 30 second integration time.
The WI-38 normal human fetal lung fibroblast cell line was provided by Sui Huang of Northwestern University. The media and cell culture reagents were purchased from Invitrogen (Carlsbad, CA), ATPLite came from PerkinElmer.

**Q.** Which outcome does the source give for `Cn1c2ccccc2c(=O)c2c(=O)n(Cc3ccco3)c(COc3ccccc3)nc21` here?
**A.** inactive

**Q.** For `COC(=O)c1ccc(CSc2ccccc2C)o1`, which outcome is on record?
**A.** inactive

**Q.** With `CC1(c2cccc([N+](=O)[O-])c2)CC(C)(C)N(C(=O)c2ccccc2)c2ccccc21` (stereo unspecified) as the compound, how does the outcome read?
**A.** inactive

**Q.** Which outcome does the source give for `COC(=O)C1=C(C)N(c2ccc(Br)cc2)C(=O)/C1=C\c1ccco1` here?
**A.** inactive

**Q.** For `N=c1c2c(-c3ccccc3)c(-c3ccccc3)n(Cc3ccccc3)c2ncn1CCCO`, which outcome is on record?
**A.** inactive

**Q.** Which outcome does the source give for `CCOC(=O)c1c(-c2cccc(C)c2)csc1NC(=O)c1c(-c2ccccc2)noc1C` here?
**A.** inactive
